Data from PubChem BioAssay AID720706 (Broad Institute, 2013).
In all, about 350,000 compounds went through this assay and about 5,500 (1.6%) were called active.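 Rule for the calls: active = significant combined selectivity score with lowered wild-type GFP, culture density cut under 30%, mutant RFP and density less affected; inactive = any of these conditions unmet.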 The list comes from a sample in which actives are over-represented; it also holds similar structures and randomly drawn compounds.

assay: reduced GFP signal of wild-type E. coli, primary screen, bacterial rRNA inhibitor project, GFP/RFP fluorescence, OD600, single point (AID 720706); conditions: E. coli WT GFP vs humanized-ribosome RFP mutants, 24 h; GFP signal change (wild-type ribosome): stronger effect = lower value, DMSO median 0, no signal -100; OD600 change: measured here: OD600 growth, DMSO median 0, no signal -100; RFP signal change: measured here: RFP humanized mutant strains, DMSO median 0, no signal -100, concentration not given here

Compound | GFP signal change (wild-type ribosome) | OD600 change [%] | RFP signal change [%]
CC(=O)N1[C@@H]2c3ccc(-c4ccccc4)c(=O)n3C[C@@H]2[C@@H](CO)[C@@H]1C(=O)NCc1ccccc1F | 1.92% (inactive) | 0.235 | 0.825
CC=Cc1ccc2n(c1=O)C[C@@H]1[C@@H](CO)[C@H](C(=O)N(C)C)N(CC3CCOCC3)[C@H]21 (mixture of isomers) | 2.33% (inactive) | -5.67 | 0.865
CC1CCCC(NC(=O)COC(=O)[C@@H]2CC(O)CN2S(=O)(=O)c2ccc3c(c2)OCCO3)C1C (stereo partly specified) | -31.5% (active) | -14.6 | -2.13
O=C(c1cnccn1)N1CC(=O)N2[C@H](C1)[C@@H](c1ccc(C3=CCCCC3)cc1)[C@@H]2CO | 3.19% (inactive) | -21.9 | 1.94
COc1ccc2c3c([nH]c2c1)[C@@H](CO)N(C(=O)c1ccccc1)CC31CCN(C(=O)Nc2cccc(F)c2)CC1 | -4.87% (inactive) | -13.4 | 1.11
CCOc1ccc(NS(=O)(=O)c2ccc(C)c(C(N)=O)c2)cc1 | 2.05% (inactive) | 7.61 | 0.34
Cc1nn(C(C)(C)C)c(OC(=O)CC(C)C)c1S(=O)(=O)c1ccccc1 | -21.5% (active) | -14.2 | -1.55
C[C@@H](O)C#Cc1ccc([C@H]2[C@H]3CN(C(=O)c4ccc5c(c4)OCO5)CCCCN3[C@H]2CO)cc1 | 3.47% (inactive) | -9 | 2.17
CCNC(=O)Nc1ccc2c(c1)C(=O)N(C)[C@@H]1CC[C@@H](CC(=O)NCCOC)O[C@@H]1CO2 | 4.01% (inactive) | 1.31 | -0.262
CCCNC(=O)N1CC(=O)N2[C@@H](CO)[C@H](c3ccc(-c4ccc(C)cc4)cc3)[C@@H]2C1 | 2.33% (inactive) | 1.16 | -7.67
Cc1nnc(SCc2ccc(C(=O)c3ccc(Cl)cc3)o2)n1-c1ccccc1 | -32.1% (active) | -22.7 | 3.57
Clc1ccc(C[n+]2cc(-c3ccccc3)n3c2CCC3)cc1 | 2.79% (inactive) | -1.72 | -0.921
COc1ccc(CNC(=O)C2CCN(C(=O)c3ccco3)CC2)cc1 | -1.02% (inactive) | 2.41 | 0.192
CC(=O)N(C)C[C@@H]1Oc2ccc(NC(=O)NC(C)C)cc2C(=O)N(C)C[C@H]1C | 1.73% (inactive) | -0.17 | -0.644
COc1ccccc1NC(=O)N1C[C@@H](O)COC[C@H]2O[C@@H](CC(=O)NCc3ccccc3)CC[C@@H]21 | -2.42% (inactive) | -2.65 | 2.34
S=c1nc2ccccc2c2nc(-c3cccnc3)[nH]n12 | -0.36% (inactive) | -3.58 | -4.9
O=C(c1cccc(F)c1)N1CC(=O)N2[C@H](C1)[C@@H](c1ccc(C#Cc3ccc(F)cc3)cc1)[C@@H]2CO | 1.74% (inactive) | -7.67 | 4.35
Cn1c(=O)n(C)c2cc(NS(=O)(=O)c3ccc(F)cc3)ccc21 | 0.225% (inactive) | 0.76 | -4.92
